Data: PubChem BioAssay (NCI)
“And” between values parts separate entries of the source, which are not always exact repeats. Equal entries are not always repeated. About 79,000 compounds went through this panel and 15% of them were active in at least one assay; those are over-represented in the sample as a whole. The source made the active and inactive calls. Rule as the data show it: active = growth inhibition above about 70%; inactive = the rest.

Legend:
[1] = NCI Yeast Anticancer Drug Screen. Data for the rad50 strain (AID 155);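 also: 0% = growth of vehicle-only cultures of the same strain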; details: S. cerevisiae rad50 strain growth inhibition, stronger effect = higher value; at 50.0 µM unless noted
How it was run: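 Vehicle-treated cultures provide the reference for the growth inhibition reported for compound-exposed, repair-deficient yeast.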

[2] = NCI Yeast Anticancer Drug Screen. Data for the mec2-1 strain (AID 157); details: S. cerevisiae mec2-1 strain, stronger effect = higher value; at 50.0 µM unless noted
How it was run: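 Growth inhibition is read against vehicle-treated controls after compound exposure of the mec2-1 yeast strain, which is defective in DNA damage repair or cell cycle control.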

[3] = NCI Yeast Anticancer Drug Screen. Data for the sgs1 mgt1 strain (AID 161);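 also: 0% = growth of cultures given vehicle only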; details: S. cerevisiae sgs1 mgt1 strain, stronger effect = higher value; at 50.0 µM unless noted
How it was run: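 Yeast cells carrying a defined DNA-repair defect were exposed to test compounds. Growth inhibition was measured relative to vehicle-treated controls.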

[4] = NCI Yeast Anticancer Drug Screen. Data for the cln2 rad14 strain (AID 165);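 also: 0% = growth equal to vehicle treated cultures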; details: S. cerevisiae cln2 rad14 strain, stronger effect = higher value; at 50.0 µM unless noted
How it was run: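 Growth inhibition, relative to vehicle-treated controls, is the read-out. The test organism is a yeast strain with defined genetic alterations, cln2 rad14.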

[5] = NCI Yeast Anticancer Drug Screen. Data for the bub3 strain (AID 167); details: S. cerevisiae bub3 mutant strain, stronger effect = higher value; at 50.0 µM unless noted
How it was run: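 Mutant yeast screening strain plus compound; vehicle-treated cultures serve as the 0% inhibition reference.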

[6] = NCI Yeast Anticancer Drug Screen. Data for the mlh1 rad18 strain (AID 175); details: S. cerevisiae mlh1 rad18 strain growth inhibition, stronger effect = higher value; at 50.0 µM unless noted
How it was run: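 Cells of a genetically altered yeast strain, deficient in DNA damage repair, were treated with compound. Their growth was then compared with that of vehicle-treated cultures to give inhibition.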

Measured: growth inhibition

COc1ccc(-n2c(CCC(=O)O)nc3c2C(=O)c2ccccc2C3=O)cc1
inactive: [1] 31.6% | [2] 17.6% | [3] 34% | [4] 49% | [5] 14.7% | [6] 14.2%

N#Cc1sc2c(c1OC(=O)c1cccs1)c(=O)n(-c1ccccc1)c(=S)n2-c1ccccc1
inactive: [1] 3.1% | [2] 10.4% | [3] 17.2% | [4] -5.55% | [5] 25.8% | [6] 15.2%

COc1cccc(C2SCC(=O)N2c2ccc(-n3c(-c4ccccc4)nc4ccccc4c3=O)cc2)c1OC (stereo not given)
inactive: [1] 11.9% | [2] 26.4% | [3] 0.9% | [4] -9.7% | [5] 22.4% | [6] 26.9%

CCc1c(C)[nH]c2ccc([N+](=O)[O-])cc12
inactive: [1] 18.2% | [2] 3.25% | [3] 6.7% | [4] 19.9% | [5] 23.2% | [6] 26.4%

OCC1OC(O)C(O)C(O)C1O (stereo not given)
inactive: [1] 5.05% and 8.6% | [2] 1.75% and 15.1% | [3] -0.95% and -5.85% | [4] -19.4% and 16.8% | [5] -4.1% and 2.1% | [6] 3.1% and 14.4%

COC(NC(=O)Nc1ccccc1C)(C(F)(F)F)C(F)(F)F
inactive: [1] -12.3% | [2] -22.4% | [3] -34.4% | [4] 2.8% | [5] -24.4% | [6] -12.8%

CN(C)CCNC(=O)Cn1ccc(=O)c2ccc([N+](=O)[O-])cc21
inactive: [1] 11.9% | [2] 6.55% | [3] 20.6% | [4] 20.8% | [5] -5.85% | [6] -39.5%

N=C(N)CCNC(=O)C1CCC(N)=N1 (stereo not given)
inactive: [1] -4.85% | [2] -17.8% | [3] -13.9% | [4] 56.4% | [5] -28.1% | [6] -13.6%

O=S1(=O)CCC(c2ccccc2)C1 (stereo not given)
inactive: [1] 2.3% | [2] -10.7% | [3] -13.8% | [4] 0.45% | [5] -12.3% | [6] -7.15%

NC(=O)C1(N2CCCCC2)CCNCC1
inactive: [1] 7.85% | [2] -16.5% | [3] -8.2% | [4] 6.9% | [5] -5.45% | [6] 3.95%

Cc1cccc2c(N3CCN(c4ccccc4)CC3)c3c(nc12)CCCCC3
inactive: [1] 11.4% | [2] -22.7% | [3] -12.3% | [4] -3.05% | [5] 3.2% | [6] -2.7%

Cc1cccc2c1/C(=C1/c3ccccc3C(=O)c3cccc(C)c31)c1ccccc1C2=O
inactive: [1] -4.85% | [2] -24.1% | [3] -3.45% | [4] 14.3% | [5] -1.2% | [6] -6.15%

O=S(=O)(c1ccccn1)c1nc2ccccc2s1
inactive: [1] -1.75% | [2] 7.1% | [3] -0.45% | [4] 17.1% | [5] -2.8% | [6] 0.45%

Cc1ccc(S(=O)(=O)/C=C(/SC#N)C2CCCCC2)cc1
inactive: [1] 32.5% | [3] 69.5% | [4] 17.9%
active: [2] 90.6% | [5] 83.1% | [6] 79.7%

CCCCCCC(=O)OCC(=O)c1ccc(Br)cc1
inactive: [1] 2.85% | [2] 28.2% | [3] 15.2% | [4] -115% | [5] 22.2% | [6] 15%

Cc1ccc(O)c(Cl)c1C
inactive: [1] 6.4% | [2] -28.1% | [3] -6.7% | [4] 7.4% | [5] -26.3% | [6] 5.1%

COc1ccc2c(c1)CCN1CCCc3ccccc3C21 (stereo not given)
inactive: [1] 22.4% | [2] 2.75% | [3] 6.3% | [4] 25.8% | [5] 14.8% | [6] -5.75%

N#CC(C(=S)Nc1ccccc1)=C1Nc2ccccc2N1
inactive: [1] 7.2% | [2] -36.2% | [3] -18.1% | [4] -2.65% | [5] -20.1% | [6] -22.8%

COc1ccc(C(=O)N2N=C(C)C(C)(C)C2(C)O)cc1 (stereo not given)
inactive: [1] -7.05% | [2] -23.1% | [3] -23.6% | [4] 2.5% | [5] -29.8% | [6] -1.95%

CN(C)CCC(=O)C(=Cc1ccc(Cl)c(Cl)c1)C(=O)CCN(C)C
active: [1] 93.2% | [2] 97.7% | [3] 95% | [4] 79.8% | [5] 97.8% | [6] 98%

OC1COC(c2ccccc2)OC1 (stereo not given)
inactive: [1] -7.15% | [2] -2.1% | [3] 4.15% | [4] -5.85% | [5] -1.75% | [6] 24.6%

O=C(COc1ccc(Cl)cc1)N1CCN(C(=O)COc2ccc(Cl)cc2)c2ccccc21
inactive: [1] 11.7% | [2] 3.05% | [3] 23.9% | [4] 11.1% | [5] 11.6% | [6] -1.05%

CC(=O)NC1C(OCc2ccccc2)OC(CO)C(O)C1OCC(=O)NC(C)C(=O)NC(CCC(=O)NCCCCCNc1c2ccccc2nc2cccc([N+](=O)[O-])c12)C(N)=O (stereo not given)
inactive: [5] 53.5%
active: [1] 78.8% | [2] 87.3% | [3] 79% | [4] 78.8% | [6] 89%

O=C1OCC/C1=C\c1ccc2c(c1)OCO2
inactive: [1] 40.4% | [2] -26.5% | [3] 20% | [4] -2.85% | [5] -10.2% | [6] -2.4%

CCCCCCCCCCCCCCCCCCOC(=O)CC(C)=O
inactive: [1] -2.75% | [2] -4.55% | [3] -12.2% | [4] -5% | [5] -9.2% | [6] 3.95%

O=[N+]([O-])c1ccn(Cc2ccccc2)c1
inactive: [1] -6.25% | [2] 2.95% | [3] 5.65% | [4] -41.5% | [5] -14.2% | [6] 9.5%

CN1C(=O)N(c2cc(Cl)cc(Cl)c2)C(=N)C1=S
inactive: [1] 7.1% | [2] 1.75% | [3] 17.6% | [4] -3.1% | [5] 32.5% | [6] 37.5%

C=CCNC1=C(NC(C)=O)C(=O)c2ccccc2C1=O
inactive: [1] 16.1% | [2] 0.95% | [3] 4.8% | [4] -31.2% | [5] 28.6% | [6] 12.4%

CCO[C@@H]1OC(=O)[C@H]2C(c3ccccc3Cl)=NO[C@@H]12
inactive: [1] -33.1% | [2] -30.9% | [3] -13.2% | [4] -6.65% | [5] 14.2% | [6] 0.35%

O=C1C(NCCc2cc(Br)c(O)c(Br)c2)=CC(=O)c2ncccc21
inactive: [1] 31.9% | [2] 37% | [3] 33.9% | [4] 18.2% | [5] 34% | [6] 28.4%

COC(=O)c1cc2ccc(OC(C)=O)c(OC(C)=O)c2cn1
inactive: [1] 20.2% | [2] -20.2% | [3] 6.05% | [4] 9.3% | [5] 3.35% | [6] 19.9%

COc1ccc(C(=O)C(CN(C)C)CN(C)C)c(OC)c1
inactive: [1] 30.6% | [2] 30.8% | [3] 57% | [4] 32.9% | [5] 30.8% | [6] 64.2%

COc1ccc(-c2sc(C)nc2O)cc1
inactive: [1] 7.75% | [2] 2.35% | [3] 0.3% | [4] -20.8% | [5] -15.5% | [6] 7.2%

C=CCCC(CCC=C)(C(=O)O)C(=O)O
inactive: [1] -7.1% | [2] -9.7% | [3] -16.7% | [4] 6.65% | [5] -20.9% | [6] -36.8%

Cc1cc(C)c2c(c1)sc1n[nH]c(=S)n12
inactive: [1] 14.1% | [2] 6.7% | [3] 9.05% | [4] -11.4% | [5] -10.8% | [6] 3.95%

O=c1c2cncnc2sc2nc3ccccc3n12
inactive: [1] 16.1% | [2] -9.55% | [3] 28.3% | [4] 11.9% | [5] 15.3% | [6] 23.4%

OC1(c2cccnc2)c2ccccc2Oc2ccccc21
inactive: [1] -11.8% | [2] 7.25% | [3] 0.7% | [4] -28.1% | [5] -3.7% | [6] -8.2%

CC(=C/c1ccccc1)/C=C1/NC(=S)NC1=O
inactive: [1] -25.6% | [2] -41.9% | [3] -16.4% | [4] -2.7% | [5] -23.4% | [6] -21.4%

O=S(=O)(O)c1ccc2c(ccc3ccccc32)c1
inactive: [1] -18.4% and -3.8% | [2] -0.25% and -18.4% | [3] -2.9% and -14.2% | [4] -0.9% and 21.6% | [5] 1.35% and 28.1% | [6] 5.7% and -23.1%

CC1(C)N=C(Oc2cc(Cl)cc(Cl)c2)NC(=S)N1
inactive: [1] 11.8% | [2] -8.3% | [3] 24% | [4] 21.2% | [5] 7% | [6] 24%

Cc1cc(Cl)ccc1NC(=O)C1C(=O)N(c2ccc(Cl)cc2C)C(=O)/C1=N\N (stereo not given)
inactive: [1] 0.65% | [2] -31.4% | [3] 10.4% | [4] -18.9% | [5] -9.1% | [6] 9.7%

C[n+]1c(/C=C\C=C\c2ccccc2)sc2ccccc21
inactive: [1] 16.6% | [2] 2.05% | [3] 16.1% | [4] 18.1% | [5] 3% | [6] 11.2%

Cn1ncc2c(NC(C)(C)CC(C)(C)C)ncnc21
inactive: [1] 21.1% | [2] 7.95% | [3] 1.05% | [4] 1.55% | [5] 45.4% | [6] 16.8%

O=C1C2C3ON(c4ccccc43)C2C(=O)N1c1ccccc1 (stereo not given)
inactive: [1] -0.65% | [2] 21% | [3] 15.4% | [4] 2.4% | [5] 3.6% | [6] -3.55%

O=C(O)CC(CS(=O)O)C(=O)O (stereo not given)
inactive: [1] -9.65% | [2] -11.2% | [3] -13.4% | [4] 1.05% | [5] 1.15% | [6] -3.7%

CCCCCC=C(c1cc(Cl)c(OC)c(C(N)=O)c1)c1cc(Cl)c(OC)c(C(N)=O)c1
inactive: [1] -20.1% | [2] -9.35% | [3] -12.4% | [4] -92.9% | [5] 5.5% | [6] -13.9%

Cn1c(NN)nc2ccccc2c1=O
inactive: [1] -33.7% | [2] -3.25% | [3] -26.9% | [4] 5.55% | [5] -16.9% | [6] -27.8%

CC(=O)OCC1OC(n2c(=O)[nH]c(=O)c3n[nH]nc32)C(OC(C)=O)C(OC(C)=O)C1OC(C)=O (stereo not given)
inactive: [1] -4.2% | [2] 7.15% | [3] 3.4% | [4] 24.9% | [5] -1.05% | [6] -4.35%

Nc1nc2ncc(COc3ccc(C(=O)O)cc3)nc2c(=O)[nH]1
inactive: [1] 18.8% | [2] 3.2% | [3] 31.6% | [4] -16.1% | [5] 53.2% | [6] 13.6%

O=Cc1c[nH]c2ccc(F)cc12
inactive: [1] 9.85% | [2] -19.4% | [3] 20.6% | [4] 14.3% | [5] 19.9% | [6] 23.4%
